Laboratory results from publication PMC11024108.

Target: Actin-related protein 2/3 complex subunit 2 (UniProt Q9CVB6)
Assay: cross-link between two proteins; cross-linking mass spectrometry

Listed as a hit, yes:
Actin-related protein 3, Q99JY9
Actin-related protein 3B, Q641P0
Actin-related protein 2, P61161

Target: Histone H2B type 1-L (UniProt Q99880)
Assay: as above

Listed as a hit, yes:
Histone H2B type 1-C/E/F/G/I, P62807
Histone H2A type 1-J, Q99878
Histone H3.2, Q71DI3

Target: Histone H2B type 1-M (UniProt Q99879)
Assay: as above

Listed as a hit, yes:
Histone H4, P62805
Histone H2B type 1-C/E/F/G/I, P62807
Histone H2A type 1-J, Q99878
Histone H3.2, Q71DI3
